Laboratory results taken from PubChem BioAssay.
Active and inactive are the calls of the source.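 Rule for the calls: active = percent response above a set limit, the screen-wide mean plus 3 SD (cut at about 130% in these data); inactive = the rest.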

test: TOR pathway RTG branch CIT2 reporter changes – S. cerevisiae, GFP fusion, multiplex flow cytometry, primary screen (AID 1870);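 note: barcoded CIT2-GFP strain pooled with four other GFP strains with rapamycin as positive control; median GFP fluorescence per well over plate mean of DMSO wells so 100% = DMSO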; settings: S. cerevisiae CIT2-GFP expression, 3 h, at 10 µM, active compounds read high

Percent response of DMSO control, inactive:
C[C@]12CC[C@@H]3c4ccc(OS(=O)(=O)O)cc4CC[C@H]3[C@@H]1CCC2=O 96.6%
O=C1C2C3C=CC(C4CC34)C2C(=O)N1/N=C/c1ccc(-c2ccc([N+](=O)[O-])cc2)o1 (stereo not given) 101%
Cc1oc2ccc(OC(=O)c3cccs3)cc2c1C(=O)OC(C)C 92.5%
COc1ccc(CCN(C)CC(=O)Nc2cc(C)nc3ccccc23)cc1OC 104%
C[C@]12C=CC(=O)C=C1CCC1C3CC[C@](O)(C(=O)CO)[C@@]3(C)CC3OC312 (stereo not given in full) 95.8%
c1ccc2c(c1)CCCC2C1=NCCN1 (stereo not given) 102%
C=CCc1cc(Cl)ccc1OCCOCCN(C)C 108%
COc1cc2c(cc1OC)C(Cc1ccc(O)cc1)N(C)CC2 (stereo not given) 108%
CCOc1ccc(C(=O)Nc2ccc(N3CCN(C(C)=O)CC3)cc2)cc1[N+](=O)[O-] 115%
OCCN(CCO)c1ccc2ccccc2c1 99.6%
COc1ccc(CN(C)CCc2ccccn2)cc1OC 102%
CC(=O)OCC1OC(n2ccc(=O)[nH]c2=O)C(O)C1O (stereo not given) 122%
CC(=O)N1N=C(c2cccs2)CC1c1ccc(C)o1 (stereo not given) 91.3%
Cc1cc(C)c2c(CCl)cc(=O)oc2c1 107%
NC12CC3CC(CC(C3)C1)C2 111%
CC12CCC(C(=O)N3CCCCC3)([C@H](Br)C1=O)C2(C)C (stereo not given in full) 101%
CC(NCCC(c1ccccc1)c1ccccc1)c1ccccc1 (stereo not given) 111%
O=P(O)(O)CP(=O)(O)O 90.5%
CCCCC[C@H](O)/C=C/[C@@H]1[C@@H](C/C=C\CCCC(=O)OC)[C@@H](O)C[C@H]1O 99.2%
Cc1cc(C(C)(C)C)cc(C)c1CC1=NCCN1 96.6%
CC1CCCc2sc3ncn(N)c(=N)c3c21 (stereo not given) 105%
O=C1NC2(Nc3ccccc31)C(=O)Nc1ccc(Br)cc12 (stereo not given) 102%
Cc1cc(-c2ccccc2)nnc1NCCN1CCOCC1 93.9%
Cc1ccccc1OCC(O)CN1CCN(C)CC1 (stereo not given) 112%
COc1cc(/C=C/C(=O)N2CCCC2)cc(OC)c1OC 107%
CNCCCN1c2ccccc2CCc2ccccc21 92.6%
Nc1c2c(nc3ccccc13)CCCC2 99.2%
COc1ccc(C2C3C(C)=NN=C3CC(C)(O)C2C(C)=O)cc1 (stereo not given) 97.7%
O=c1c2ccccc2nnn1Cc1cccc2ccccc12 103%
CC1(C)CC(=O)C(C(=O)CCCCC(=O)C2C(=O)CC(C)(C)CC2=O)C(=O)C1 112%
COC(=O)c1ccc(CC(=O)c2ccc(O)cc2O)o1 91.3%
O=C(CCCCCCCC(=O)c1ccccc1)c1ccccc1 98.6%
CC(=O)OC[C@H]1O[C@@H](n2ncc(=O)[nH]c2=O)[C@H](OC(C)=O)[C@@H]1OC(C)=O 119%
CC1CNCCN1S(=O)(=O)c1cccc2cnccc12 (stereo not given) 104%
COc1cc(C2C(C(=O)c3ccc(C)o3)=C(O)C(=O)N2Cc2cccnc2)ccc1O (stereo not given) 106%
Cc1ccccc1NC(=O)C1c2ccccc2Oc2ccccc21 110%
COc1ccc(-c2coc3cc(O)cc(O)c3c2=O)cc1 116%
Nc1cccc(C(=O)O)c1 122%
CCN1CCN(C(=O)N[C@@H](C(=O)N[C@@H]2C(=O)N3[C@@H]2SC(C)(C)[C@@H]3C(=O)O)c2ccccc2)C(=O)C1=O 103%
COCCc1ccc(OCC(O)CNC(C)C)cc1 (stereo not given) 98.9%
